The text below walks through data of PubChem BioAssay (NCI).

Some test systems named below: HCT-15 colon; HT29 colon; SNB-75 CNS; SNB-19 CNS; PC-3 prostate; SK-MEL-5 melanoma; UACC-62 melanoma; LOX IMVI melanoma; SK-MEL-28 melanoma; SK-MEL-2 melanoma; SN12C renal; UO-31 renal; TK-10 renal; ACHN renal; CAKI-1 renal; A498 renal; CCRF-CEM leukemia; MOLT-4 leukemia; U251 CNS; EKVX NSCLC.
Holding throughout (assay): NCI-60 one-dose screen, 48 h (100 = growth as untreated, 0 = no growth, -100 = all killed)
Details in all cases: 10 µM

This is part of a sample that, as a whole, favours compounds with a hit. Of some 83,000 tested, about 20% had one in any assay.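 Compound tested at a single concentration for 48 hours in 96-well plates; a percent growth value below 10 was scored as active.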 A number with no mark means an inactive call. Active and inactive are the calls of the source.

On to `Nc1nc2c(ncn2C2OC3COP(=O)(O)OC4C(COP(=O)(O)OC2C3O)OC(n2cnc3c(N)ncnc32)C4O)c(=O)[nH]1` (stereo not drawn), for which the growth in the assay on HCT-15 colon was 106%; in the assay on HT29 colon it was 97.4%; in the assay with SNB-75 CNS it was 104%; with SNB-19 CNS it was 93.5%; with PC-3 prostate, 108%; in the assay on SK-MEL-5 melanoma, 106%. Moreover, the growth in the assay with UACC-62 melanoma was 103%; in the assay with LOX IMVI melanoma, 90.2%; with SK-MEL-28 melanoma, 113%; in the assay on SK-MEL-2 melanoma, 115%; with SN12C renal, 106%; in the assay on UO-31 renal, 104%. The growth with TK-10 renal was 112%; in the assay with ACHN renal, 105%; in the assay with CAKI-1 renal it was 100%; in the assay on A498 renal, 5.1% (active); in the assay with CCRF-CEM leukemia, 97.8%; in the assay with MOLT-4 leukemia, 92.8%.

As for `CCOc1cc(Br)c(C(C)NC(=O)c2cccc(OC)c2)cc1OCC` (stereo not drawn), the growth in the assay with HCT-15 colon is 59.8%; with HT29 colon, 17.7%; with SNB-75 CNS it was 76.7%; in the assay with U251 CNS, 58.4%; in the assay with PC-3 prostate, 64.9%; in the assay on SK-MEL-5 melanoma it was 45.1%. The growth with UACC-62 melanoma was -56.2% (active); with LOX IMVI melanoma, 73.4%; with SK-MEL-28 melanoma, 5.81% (active); in the assay with SK-MEL-2 melanoma, 80.9%; in the assay on SN12C renal, 78.8%; in the assay with UO-31 renal it was 54.7%. The growth in the assay on ACHN renal was 95.7%; in the assay with CAKI-1 renal, 81.6%; in the assay with A498 renal, 54%; in the assay with CCRF-CEM leukemia it was 53.7%; with MOLT-4 leukemia, 49.3%.

Regarding `COc1ccc2nc(NC(=O)Nc3c(F)cccc3F)sc2c1`, the growth was 101% with HCT-15 colon; 102% with HT29 colon; 118% in the assay on SNB-75 CNS; 95% in the assay on U251 CNS; 95% with PC-3 prostate; 91.2% with SK-MEL-5 melanoma. The growth was 94.4% in the assay with UACC-62 melanoma; 106% with LOX IMVI melanoma; 103% in the assay on SK-MEL-28 melanoma; 114% in the assay with SK-MEL-2 melanoma; 102% with EKVX NSCLC; 102% in the assay with UO-31 renal. In addition, the growth in the assay with TK-10 renal is 84.8%; in the assay with ACHN renal, 106%; with CAKI-1 renal, 104%; in the assay on A498 renal, 87.9%; in the assay on CCRF-CEM leukemia, 96.1%; in the assay on MOLT-4 leukemia, 98.3%.

Consider `COc1ccc(/C=C(\c2cc(OC)c(OC)c(OC)c2)c2nnc(-c3cccs3)o2)cc1`, for which the growth with HCT-15 colon is 103%; with HT29 colon, 90.7%; in the assay on SNB-75 CNS it was -10.5% (active); in the assay on U251 CNS, 55.7%; in the assay with PC-3 prostate it was 81.7%; in the assay with SK-MEL-5 melanoma, 64.6%. The growth with UACC-62 melanoma was 78.1%; with LOX IMVI melanoma, 92.8%; with SK-MEL-28 melanoma it was 69.7%; in the assay with SK-MEL-2 melanoma, 81.9%; in the assay with EKVX NSCLC, 78.6%; with SN12C renal it was 84.6%. The growth with UO-31 renal is 89.3%; with TK-10 renal, 75.5%; with ACHN renal, 75.3%; with CAKI-1 renal, 66.3%; in the assay on MOLT-4 leukemia, 87.6%.

Consider `CCCCCCCCCCCC(c1ccccc1)N(C)C` (stereo not drawn), for which the growth in the assay with HCT-15 colon is 95.6%; with HT29 colon, 86.3%; with SNB-75 CNS, 89.5%; with U251 CNS it was 95.6%; in the assay on PC-3 prostate, 78.1%; in the assay on UACC-62 melanoma, 94.9%. Besides, the growth in the assay on LOX IMVI melanoma was 92.7%; in the assay with SK-MEL-28 melanoma it was 99%; in the assay on SK-MEL-2 melanoma, 116%; in the assay with SN12C renal it was 90.7%; with UO-31 renal, 68.9%; in the assay on ACHN renal it was 92.5%. Besides, the growth in the assay on CAKI-1 renal is 93.2%; with A498 renal, 71.2%; in the assay on CCRF-CEM leukemia it was 69.1%; in the assay on MOLT-4 leukemia, 82.1%.

With `CC[C@@]1(C(N)=O)CC2C=CC1C2` (stereo partly drawn), the growth with HCT-15 colon is 116%; in the assay with HT29 colon, 106%; in the assay with SNB-75 CNS it was 92.4%; in the assay with PC-3 prostate it was 93.1%; in the assay on SK-MEL-5 melanoma, 106%; in the assay on UACC-62 melanoma it was 107%. The growth is 105% in the assay on LOX IMVI melanoma; 112% in the assay with SK-MEL-28 melanoma; 105% with SK-MEL-2 melanoma; 102% in the assay on EKVX NSCLC; 102% in the assay on SN12C renal; 95.5% in the assay on UO-31 renal. Moreover, the growth in the assay on TK-10 renal is 108%; in the assay with ACHN renal, 113%; in the assay with CAKI-1 renal, 103%; in the assay with A498 renal, 123%; in the assay on CCRF-CEM leukemia it was 87.9%; with MOLT-4 leukemia it was 88.3%.

For `N/C(=N\O)c1cn(C2OC(CO)C(O)C2O)c2ncnc(N)c12` (stereo not drawn), the growth in the assay with HCT-15 colon was 7.46% (active); with HT29 colon it was 7.04% (active); in the assay with SNB-75 CNS, -7.06% (active); in the assay on U251 CNS it was 10.7%; in the assay on PC-3 prostate, 4.66% (active); in the assay on SK-MEL-5 melanoma, -43% (active). Further, the growth with UACC-62 melanoma is -68.2% (active); with LOX IMVI melanoma, -63.2% (active); in the assay with SK-MEL-28 melanoma it was -53.3% (active); in the assay with SK-MEL-2 melanoma, -41.5% (active); with SN12C renal, 3.58% (active); in the assay with UO-31 renal, 10% (active). The growth is -0.402% (active) in the assay on TK-10 renal, 11.6% with ACHN renal, 3.33% (active) in the assay with CAKI-1 renal and -10.4% (active) in the assay with CCRF-CEM leukemia.

As to `O=C1/C(=C/c2ccc(O)cc2)Cc2ccc(Cl)cc21`, the growth is 89.2% in the assay on HCT-15 colon; 110% in the assay with HT29 colon; 73.4% with SNB-75 CNS; 95.8% with U251 CNS; 92.6% in the assay on PC-3 prostate; 79.3% with SK-MEL-5 melanoma. For the same compound, the growth in the assay on UACC-62 melanoma is 77.3%; in the assay on LOX IMVI melanoma, 84.2%; in the assay with SK-MEL-28 melanoma it was 114%; in the assay on SK-MEL-2 melanoma it was 93%; with SN12C renal it was 77.8%; with UO-31 renal it was 45.2%. For the same compound, the growth in the assay with TK-10 renal is 127%; in the assay with ACHN renal it was 80%; in the assay on CAKI-1 renal, 68.3%; in the assay with A498 renal, 121%; in the assay with CCRF-CEM leukemia, 67.7%; in the assay on MOLT-4 leukemia it was 70.3%.

Regarding `COc1ccc(-c2csc(-c3cc(Cl)cc(Cl)c3Cl)n2)cc1`, the growth with HCT-15 colon was 89.2%; in the assay on HT29 colon, 101%; with SNB-75 CNS, 91.6%; in the assay on U251 CNS it was 93.3%; with PC-3 prostate it was 95%; with SK-MEL-5 melanoma, 29.2%. The growth in the assay on UACC-62 melanoma is 63%; with LOX IMVI melanoma it was 83.1%; in the assay with SK-MEL-28 melanoma it was 107%; in the assay with SK-MEL-2 melanoma, 96.3%; in the assay with EKVX NSCLC it was 80.5%; in the assay with SN12C renal, 91.3%. Also, the growth in the assay on TK-10 renal was 118%; in the assay on ACHN renal, 89.7%; in the assay on CAKI-1 renal, 85.9%; in the assay with CCRF-CEM leukemia, 97.4%; in the assay on MOLT-4 leukemia, 89%.

Take `COc1cccc(C2(C)Nc3ccccc3-c3nc4ccccc4n32)c1` (stereo not drawn): the growth was 105% with HCT-15 colon; 113% in the assay with HT29 colon; 103% in the assay with SNB-75 CNS; 101% in the assay with U251 CNS; 109% with PC-3 prostate; 101% in the assay with SK-MEL-5 melanoma. Further, the growth in the assay with UACC-62 melanoma is 102%; with LOX IMVI melanoma it was 101%; in the assay on SK-MEL-28 melanoma, 107%; in the assay with SK-MEL-2 melanoma, 105%; in the assay on SN12C renal it was 100%; with UO-31 renal it was 94.2%. In addition, the growth in the assay with TK-10 renal is 106%; with ACHN renal, 102%; with CAKI-1 renal it was 99.8%; with A498 renal, 95.6%; with CCRF-CEM leukemia, 99.1%; with MOLT-4 leukemia, 84.5%.
